Results published in PubChem BioAssay (NCI).
About 79,000 compounds went through this panel and 15% of them were active in at least one assay; those are over-represented in the sample as a whole. The source made the active and inactive calls. Cut-off read from the data, not from the text of the source: active = growth inhibition above about 70%; inactive = the rest.

Assay: NCI Yeast Anticancer Drug Screen. Data for the rad18 strain (AID 177)
Conditions: S. cerevisiae rad18 mutant growth inhibition, stronger effect = higher value
Protocol: Growth inhibition of yeast strains with defined genetic alterations is measured as a screen for potential anti-cancer activity. Selected strains with alterations in DNA damage repair or cell cycle control were exposed to compounds and growth inhibition was measured relative to vehicle treated controls. The strain used in this assay is rad18

Measured: growth inhibition

COCCCN(Cc1cc(OC)c(OC)c(OC)c1)C(=S)Nc1cccc(Cl)c1
inactive: at 1.2 µM -17% | at 3.7 µM -25% | at 11.0 µM -17% | at 33.0 µM -15% | at 100.0 µM 27%

O=C(/C=C/c1cccc2ccccc12)c1ccc(Cl)cc1
inactive: at 1.2 µM 3% | at 3.7 µM 9% | at 11.0 µM 5% | at 33.0 µM 13% | at 100.0 µM 14%

COc1cc(/C=C/c2sc3ccccc3[n+]2C)ccc1N(C)C
inactive: at 1.2 µM 2% | at 3.7 µM 5% | at 11.0 µM 2%
active: at 33.0 µM 73% | at 100.0 µM 96%

CCCc1[nH]nc(C(N)=O)c1N=NN(C)C
inactive: at 1.2 µM -2% | at 3.7 µM 6% | at 11.0 µM 32%
active: at 33.0 µM 83% | at 100.0 µM 94%

Cc1ccc(S(=O)(=O)N(C)c2ccc(Cl)cc2C2=NCCc3ccccc32)cc1
active: at 100.0 µM 94%
inactive: at 1.2 µM -13% | at 3.7 µM -12% | at 11.0 µM -18% | at 33.0 µM -11%

CCCCCCCCCCCCCC(=O)OC(C)CCC1CCCO1 (stereo not given)
inactive: at 1.2 µM 0% | at 3.7 µM 1% | at 11.0 µM -3% | at 33.0 µM -4% | at 100.0 µM -5%

O=C1C=CC(=O)N1c1ccc(N2C(=O)C=CC2=O)cc1
active: at 3.7 µM 90% | at 11.0 µM 100% | at 33.0 µM 100% | at 100.0 µM 99%
inactive: at 1.2 µM 46%

CC(=O)OCC1OC(O[C@H]2C=C[C@@H](C(=O)OCc3ccccc3)n3c(=O)n(-c4ccccc4)c(=O)n32)C(OC(C)=O)C(OC(C)=O)C1OC(C)=O (stereo not given in full)
inactive: at 1.2 µM -6% | at 3.7 µM 3% | at 11.0 µM 7% | at 33.0 µM 59%
active: at 100.0 µM 76%
